# Bioassay records as filed in PubChem.
# Most compounds without a hit are left out; they make up all but 4.6% or so of the library.
# TIM10 inh: TIM10 yeast growth inhibition; S. cerevisiae TIM10 strain growth, BacTiter-Glo luminescence, 24 h; inhibition, % at 10 µM; actives 1.4% (n = 330,000); AID 463195;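 active means inhibition of 40% or more at the single tested concentration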;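 further: wild-type TIM10 isogenic control strain grown at permissive 25 °C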
# PfHsp90 set2: growth inhibition of yeast expressing Plasmodium Hsp90 | S. cerevisiae expressing PfHsp90, BacTiter-Glo ATP, 48 h; yeast lacking PDR1 and PDR3 efflux regulators | inhibition, % at 9.4 µM | actives 0.32% (n = 310,000) | AID 504621;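 active means every replicate shows inhibition above about 80%, whatever the replicate mean, limit read from the data; inconclusive means mean inhibition reaches the set limit but some replicate falls short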;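 further: 0% = DMSO neutral controls and 100% = 20 µM radicicol positive controls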
# tim23-1 inh: growth inhibitors of tim23-1 mutant yeast. S. cerevisiae tim23-1 growth, BacTiter-Glo luminescence, 24 h. inhibition, % at 20 µM. actives 1.3% (n = 330,000). AID 463212;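 active means growth inhibition of the mutant yeast at or above 50%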;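 further: temperature-sensitive mutant grown at 25 °C; plate controls were DMSO-treated mutant yeast for no effect and medium wells lacking yeast for full effect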
# V-ATPase pH: regulators of yeast V-ATPase proton transport; S. cerevisiae, pHLuorin cytosolic pH fluorescence; response, % at 10 µM; actives 0.37% (n = 350,000); AID 504577; in the data active means response mostly above about 7.3%, no sharp cut-off; inactive means mostly below about 5.4%; further: actives read high
# tim10-1 inh: tim10-1 yeast growth inhibition. S. cerevisiae tim10-1 ts strain growth, BacTiter-Glo, 24 h. inhibition, % at 20 µM. actives 2.2% (n = 330,000). AID 463190;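 active means inhibition of at least 40%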;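 further: mutant grown at 25 °C; 0% = DMSO wells with yeast and 100% = wells holding no yeast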
# SKKanGAS inh: inhibitors of SKKanGAS S. pyogenes growth in kanamycin (SK-promoter or general growth effect). BacTiter-Glo, 6 h. inhibition, % at 7.5 µM. actives 1.3% (n = 300,000). AID 1662;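 active means mean replicate score, as percent of positive control median, at least 50; inconclusive means mean below 50 but one replicate at or above 50; inactive means mean and every replicate below 50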;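 further: strain carries kanamycin resistance gene driven by streptokinase promoter and grows in 40 µg/ml kanamycin; loss of luminescence reflects streptokinase promoter inhibition or plain growth inhibition; 0% = median of DMSO wells and 100% = positive control at its reference dose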
# tim10-1 conf: confirmation of tim10-1 mutant yeast growth inhibitors; S. cerevisiae tim10-1 ts strain growth, BacTiter-Glo, 24 h; actives 56% (n = 7,400); inhibition, % at 20 µM; shares compounds with tim10-1 inh;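 active means inhibition of yeast growth at or above a set limit in either of two repeat tests at 20 µM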;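 further: tim10-1 mutant grown at permissive 25 °C to find synthetic lethal compounds; 0% = DMSO yeast wells and 100% = medium wells without yeast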
# Numbers without * were called inactive; u = inconclusive; x = not tested or not shown.
SMILES,TIM10 inh,PfHsp90 set2,tim23-1 inh,V-ATPase pH,tim10-1 inh,SKKanGAS inh,tim10-1 conf
CC1CCN(S(=O)(=O)c2ccc3c(c2)NC(=O)CS3)CC1,23.0,-2.1,46.0,0.7,41.7*,-1.5,22.6
O=C(CS(=O)CC(=O)Nc1cccnc1)Nc1ccc(F)cc1 (stereo not drawn),6.3,-12.8,-8.0,-2.0,-40.9,-4.3,x
N#Cc1cc(C(=O)c2ccccc2OCC(=O)Nc2ccccc2Cl)cn(C2CCCCC2)c1=O,7.6,-22.0,26.1,-0.8,43.5*,2.5,18.5
Cc1ccccc1NC(=S)Nc1ccccn1,12.8,-8.2,34.7,2.9,46.8*,-4.3,-5.0
Cc1c(C(=O)/C=C/c2cccs2)oc2ccc(F)cc12,29.9,-24.4,30.6,-1.8,45.1*,-8.2,38.0*
Cc1ccc(CNC(=O)c2nn(C)c(C)c2[N+](=O)[O-])cc1,-3.8,34.5,11.2,2.4,1.6,-11.4,x
O=C(CSc1ccccn1)N1CCN(c2cccc(Cl)c2)CC1,14.2,14.4,17.8,3.6,43.2*,-6.4,17.4
O=C(Nc1cccc(Cl)c1)c1ccccc1NC(=O)C1CCCCC1C(=O)O (stereo not drawn),-3.2,43.5,-1.2,-7.3,-19.2,3.6,x
CCOC(=O)C1(CCc2ccccc2)CCN(Cc2ccc(O)cc2)CC1,-0.2,-20.3,11.1,3.6,-1.1,-5.8,x
Cc1ccc(OCC(=O)NNC(=O)c2ccc(NC(=O)C3CC3)cc2)c(C)c1,8.3,-29.3,3.5,-0.1,10.1,3.6,x
Cc1cccc(OCc2nnc(SCC(=O)N3c4ccccc4CCc4ccccc43)o2)c1,13.4,-30.5,33.5,1.3,16.5,4.5,x
CCOC(=O)/C(C#N)=C1\SS/C(=C(/C#N)C(=O)OCC)S1,12.6,x,21.2,x,41.0*,-7.5,35.7*
CC1Cc2ccccc2N1C(=O)c1ccc2snnc2c1 (stereo not drawn),20.0,x,21.0,1.4,23.8,x,x
Cc1ccc(CSc2nnc([C@@H]3CCCN3C(=O)OC(C)(C)C)o2)cc1,25.6,6.4,41.7,5.9,21.8,-0.1,x
O=C(NC(=S)Nc1ccc(S(=O)(=O)N2CCCCC2)cc1)c1cccs1,-6.9,-25.3,2.4,-4.4,18.0,6.6,x
Cc1ccn2cc(-c3cccc(S(=O)(=O)N4CC(C)OC(C)C4)c3)nc2c1 (stereo not drawn),12.7,-24.9,29.5,2.4,41.5*,-0.7,7.5
COc1ccc(NC(=O)c2ccccc2-c2ccccc2)cc1,5.8,1.2,-7.4,-0.4,9.2,-6.0,x
Cc1cccc(/C(N)=N/OC(=O)Cc2ccccc2)c1,34.4,8.4,29.8,6.2,37.4,25.7,x
COc1ccccc1N1CCN(C(=O)C2c3ccccc3Oc3ccccc32)CC1,23.9,x,32.7,-1.7,45.2*,-0.2,20.4
CCCOc1ccc(CNC(=S)Nc2ccccc2)cc1Cl,22.6,-33.8,35.5,-1.0,42.9*,-2.8,22.6
CN(C)CCC(=O)C(Cc1ccccc1)c1ccccc1 (stereo not drawn),22.7,-23.1,31.2,5.6,45.1*,-5.9,45.0*
CCOC(=O)Nc1ccc(C(=O)NCC2CCCO2)cc1 (stereo not drawn),8.6,13.0,26.5,4.3,43.0*,-4.4,8.7
COCOc1cc(O)c(C(=O)/C=C/c2ccccc2)c(OCOC)c1,36.6,x,43.2,-0.8,50.2*,-1.7,41.2*
O=C(Cc1ccccc1)NCC(=O)Nc1cccc(Cl)c1,-6.2,-6.8,-17.6,-2.6,-52.3,-1.3,x
C/C(=N\NC(=O)c1ccc(Br)cc1)c1cccc(NC(=O)c2cccnc2)c1,6.3,-13.5,9.4,2.2,12.3,-10.2,x
SMILES,TIM10 inh,PfHsp90 set2,tim23-1 inh,V-ATPase pH,tim10-1 inh,SKKanGAS inh,tim10-1 conf
Cc1cccc(Sc2ccc([N+](=O)[O-])cc2[N+](=O)[O-])n1,23.1,-18.3,45.7,2.2,43.7*,-12.4,27.8
O=C(c1ccc([N+](=O)[O-])s1)N1CCN(c2ncccn2)CC1,x,x,x,-1.2,x,x,x
COc1ccc2c(C)cc3n[nH]c(=S)n3c2c1,29.3,-41.1,36.7,-4.7,23.1,-1.1,x
CC1=CSC2=NC(=O)/C(=C\c3cccn3-c3ccccc3)C(=N)N12,13.6,-69.3,-8.0,-1.1,21.6,-10.2,x
Oc1ccc(Br)cc1C=Nc1ccc(Cl)cc1,18.0,-26.0,48.0,0.7,17.3,14.5,x
CCOC(=S)SCC(=O)N1CCc2ccccc2C1C1C(=O)CC(C)(C)CC1=O (stereo not drawn),27.4,-10.0,29.1,4.6,28.1,0.9,x
CC(OC(=O)CC1CCCC1)C(=O)Nc1ccc(S(N)(=O)=O)cc1 (stereo not drawn),11.4,11.2,-1.6,2.9,0.4,u,x
CC(C(=O)NCc1ccc(Cl)cc1)n1cccc1C(=O)c1ccccc1 (stereo not drawn),6.0,-9.6,35.0,0.8,41.0*,-9.6,-10.4
Cc1[nH]c(-c2ccc(F)cc2)cc1C(=O)N1CCN(c2ccccc2F)CC1,14.9,12.1,49.2,0.1,47.5*,46.4,40.2*
COC(=O)CCC(C)C1CCC2C3C(OC(C)=O)CC4CC(O)CCC4(C)C3CC(O)C12C (stereo not drawn),x,x,x,-2.5,x,x,x
CCCCN1C(=O)C(=O)N(CC(=O)Nc2sc(CC)cc2C(=O)OCC)C1=O,11.1,16.1,40.4,1.0,22.9,22.9,x
CCC(C)Oc1nc(C)cc(C)c1S(=O)(=O)c1ccccc1C (stereo not drawn),24.3,6.2,42.0,9.3,44.1*,5.3,22.6
CCC(C)(C)c1ccc(Oc2cccc(C(=O)O)c2)cc1,-1.8,1.3,22.1,1.9,96.9*,11.9,21.4
CCCCOc1ccccc1C1NC(=O)CCC1[N+](=O)[O-] (stereo not drawn),14.6,-7.6,3.6,3.5,4.9,-3.6,x
O=C(CSc1nnc(COc2ccc(F)cc2)o1)N1c2ccccc2CCc2ccccc21,8.3,x,24.9,0.0,42.2*,2.4,15.8
CC(C)[C@H](N)C(=O)N1CCC(C(=O)N[C@@H](Cc2ccccc2)C(=O)NCc2ccc(F)cc2)CC1,15.5,-4.3,-2.6,-2.4,16.1,4.3,x
N#CC1=C(N)OC2=C(C(=O)CC(c3ccccc3)C2)C1c1ccc2c(c1)OCO2 (stereo not drawn),19.2,26.1,31.6,-0.4,32.4,1.5,x
S=C1NC(c2cccs2)=CC(c2ccc(Br)cc2)N1 (stereo not drawn),13.0,5.1,38.6,2.6,40.5*,1.9,32.6*
O=C(CSc1nc2cc(Cl)ccc2s1)c1ccco1,19.3,-42.0,42.9,-0.8,43.0*,-4.3,37.5*
Cc1nc2cc(C(=O)OCC(=O)NC34CC5CC(CC(C5)C3)C4)ccc2n1-c1ccccc1,27.8,-4.1,34.2,-2.4,40.2*,20.9,31.9*
